Source: PubChem (several laboratories)
aDG glyco act = increases alpha dystroglycan glycosylation; activation, % at 10 µM; Pro5-aDG cells, alpha-DG glycosylation AlphaScreen (IIH6); 0% Pro5, 100% B10-LARGE cell signal; 360,000 compounds, 0.22% hits; AID 624168;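 active = activation of at least 8% versus controls, or a plate z-score of at least 8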;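 also: Pro5 are CHO cells carrying HIG-tagged alpha-DG that lacks glycosylation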
EBV LMP1 NFkB = Epstein-Barr LMP1 NF-kappaB reporter inhibition | LMP1-induced NF-kappaB luciferase reporter cells, luminescence | inhibition, % at 12.5 µM | 350,000 compounds, 0.69% hits | AID 504558; in the data active = inhibition above about 41%; inconclusive = no clear call, values can overlap the other calls;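 also: 0% = neutral control wells and 100% = reference inhibitor control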
HSP90 inh = inhibitors of HSP90 luciferase refolding in rabbit reticulocyte lysate; luciferase refolding luminescence, 3 h; inhibition, % at 5.6 µM; 290,000 compounds, 0.91% hits;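 active = inhibition above the screen-wide mean plus 3 SD, computed separately per campaign, cut at about 16% in these data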;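 also: 0% = DMSO wells and 100% = 60 µM geldanamycin wells; inhibitors lower the luminescence because luciferase stays unfolded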
LGR2 antag = blocks bursicon-induced cAMP signaling via Drosophila LGR2. HEK293 LGR2, CRE-luciferase, bursicon-stimulated, 4 h. inhibition, % at 9.99 µM. 380,000 compounds, 0.35% hits. AID 720647;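 active = drop in luminescence signal, shown as inhibition above about 50% in the replicate tests, limit read from the data, passing the limit was not always enough; inconclusive = probably only some replicates passing the limit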;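 also: agonist challenge used bursicon conditioned medium at about half maximal strength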
TWEAK Fn14 block = inhibitors of TWEAK-Fn14 interaction signaling | TWEAK-stimulated Fn14 reporter cells, luciferase luminescence, 8 h | inhibition, % at 10 µM | 360,000 compounds, 2% hits | AID 1159606; in the data active = inhibition above about 50%
TROY NFkB inh = blocks TROY-dependent signaling in reporter cells | Q293 LMP1-TROYcd NF-kB luciferase reporter, 4 h | inhibition, % at 10 µM | 360,000 compounds, 0.98% hits | AID 1347056;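 active = compounds whose plate-normalised and pattern-corrected inhibition of the luciferase reporter signal at the single screening dose is 50% or more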
Numbers without * were called inactive. Hits are enriched below; roughly 2.6% of the tested compounds scored in any of these assays.

Results for Cc1ccc(-n2nnc(-c3cnc4ccccc4c3)n2)cc1 ?
aDG glyco act: 0.4; EBV LMP1 NFkB: 7.1; HSP90 inh: 7.2; LGR2 antag: 9.6; TWEAK Fn14 block: 63.3*; TROY NFkB inh: 18.2

Results for CNC(=O)c1c(NC(=O)c2ccc(S(=O)(=O)N3CCCC3)cc2)sc2c1CCN(C(C)C)C2 ?
HSP90 inh: 3.2; LGR2 antag: -3.7

Results for CC(=O)c1c(C)[nH]c(C(=O)Nc2ccc(Cl)c(S(=O)(=O)N(C)C)c2)c1C ?
aDG glyco act: -0.5; EBV LMP1 NFkB: -17.9; HSP90 inh: 1.4; LGR2 antag: -68.9; TWEAK Fn14 block: -40.1; TROY NFkB inh: -43.4

Results for CN=C1S/C(=C\c2ccc(O)c(Br)c2)C(=O)N1C ?
aDG glyco act: -0.2; EBV LMP1 NFkB: 44.7*; HSP90 inh: 1.3; LGR2 antag: -32.8; TWEAK Fn14 block: 42.4; TROY NFkB inh: -4.8

Results for Nc1ccc(C(=O)O)cc1[N+](=O)[O-] ?
aDG glyco act: -0.3; EBV LMP1 NFkB: -5.9; HSP90 inh: 1.2; LGR2 antag: -23.6; TWEAK Fn14 block: -9.3; TROY NFkB inh: 2.9

Results for CCCCCCCCn1c2c(c(=N)c3ccccc31)CCC2 ?
aDG glyco act: 4.5; EBV LMP1 NFkB: 7.8; HSP90 inh: 0.2; LGR2 antag: inconclusive; TWEAK Fn14 block: 70.6*; TROY NFkB inh: 47.1

How did Cc1nc(Sc2ccccc2)c(C#N)c(C)c1[N+](=O)[O-] do in these assays?
aDG glyco act: 0.1; EBV LMP1 NFkB: 4.2; HSP90 inh: 6.8; LGR2 antag: -6.5; TWEAK Fn14 block: -22.7; TROY NFkB inh: 16.6

How did O=C(c1ccccn1)N1CC(=O)N2[C@H](CO)[C@@H](c3ccc(-c4cccc(F)c4)cc3)[C@H]2C1 do in these assays?
LGR2 antag: 7.6

What do the screens show for `COc1cc(C=CC(=O)c2cc(OC)c(OC)c(OC)c2)cc(OC)c1OC`?
aDG glyco act: 0.8; EBV LMP1 NFkB: 19.9; LGR2 antag: 56.7*; TWEAK Fn14 block: 64.5*; TROY NFkB inh: -7.0

Results for COC(=O)c1cc(NC2c3ccccc3C(=O)N2CCN2CCOCC2)cc(C(=O)OC)c1 (stereo not drawn) ?
aDG glyco act: -0.3; EBV LMP1 NFkB: -5.2; HSP90 inh: -2.3; LGR2 antag: 13.8; TWEAK Fn14 block: 7.1; TROY NFkB inh: -3.3

What do the screens show for `O=S(=O)(CCSc1nc2ccccc2o1)c1nc2ccccc2s1`?
aDG glyco act: 0.0; EBV LMP1 NFkB: -0.5; HSP90 inh: 2.2; LGR2 antag: inconclusive; TWEAK Fn14 block: 91.4*; TROY NFkB inh: 67.0*

How did CCNC(=O)C[C@H]1C=C[C@H](NC(=O)C2CCOCC2)[C@@H](CO)O1 do in these assays?
LGR2 antag: 4.4

What do the screens show for `CO[C@@H]1CN(C)C(=O)c2cc(NS(C)(=O)=O)ccc2OC[C@@H](C)N(C(=O)C2CCCCC2)C[C@H]1C`?
LGR2 antag: -19.3

Results for C[C@H](CO)N1C[C@H](C)[C@@H](CN(C)C(=O)NC2CCCC2)Oc2ncc(-c3ccncc3)cc2C1=O ?
LGR2 antag: -16.0

Results for O=C(CSc1nc2ccccc2c(=O)n1-c1ccccc1)N1CCc2ccccc2C1 ?
aDG glyco act: -0.1; EBV LMP1 NFkB: 5.7; HSP90 inh: 4.0; LGR2 antag: 10.1; TWEAK Fn14 block: 22.2; TROY NFkB inh: 19.1

What do the screens show for `CCCC(=O)Nc1ccc2c(c1)OC[C@H](C)N(C(=O)c1ccccc1F)C[C@@H](C)[C@@H](OC)CN(C)C2=O`?
LGR2 antag: -1.9

How did N#CC(=C=[N-])c1nc2ccccc2nc1-[n+]1cccc(NC(=O)c2ccccc2)c1 do in these assays?
aDG glyco act: -0.3; EBV LMP1 NFkB: 1.4; HSP90 inh: 4.2; LGR2 antag: 16.6; TWEAK Fn14 block: 75.1*; TROY NFkB inh: -12.6

What do the screens show for `CCc1ccc(/C=C/C(=O)c2c(C)cc(C)[nH]c2=O)cc1`?
aDG glyco act: -0.1; EBV LMP1 NFkB: 31.0; HSP90 inh: 3.5; TWEAK Fn14 block: 79.5*; TROY NFkB inh: 44.2

What do the screens show for `O=C1NC(=S)S/C1=C\c1cc2ccccc2nc1N1CCCCC1`?
aDG glyco act: 0.0; EBV LMP1 NFkB: -4.6; HSP90 inh: 1.3; LGR2 antag: 6.5; TWEAK Fn14 block: 21.7; TROY NFkB inh: 58.7*
